Experimental data as given in the supplement of paper PMC10849652.
Targets with a hit are over-represented here; the source holds about 7,900 in all. About 0.6% of all pairs of compound and target were hits.

The targets below were run with C1=CC2=NC=CN=C2C=C1/C=C/3\C(=O)NC(=O)S3 (assay: log2 fold change, soluble protein after heating vs DMSO (PISA); higher = thermal stabilisation; K562 cells, 10 uM, 30 min; active = over 0.2 and 3.5 SD of the protein, either way, in both replicates (recomputed)).
Summary of the method: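 Values are thermal stability changes relative to control samples and are taken from duplicates. They are stated as log2 fold changes. Before quantification by TMTpro 16plex LC-MS/MS with equalised channel sums, K562 cells at 2×10^6 cells/mL were treated with 10 μM compound for 30 min, heated in aliquots for 3 min across 48°C-58°C, pooled, extracted in PBS with 0.5% NP-40 at 4°C, and centrifuged at 21,000xg for 90 min to give the soluble supernatant.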

UniProt P07205, sequence (P07205 whole entry, looked up): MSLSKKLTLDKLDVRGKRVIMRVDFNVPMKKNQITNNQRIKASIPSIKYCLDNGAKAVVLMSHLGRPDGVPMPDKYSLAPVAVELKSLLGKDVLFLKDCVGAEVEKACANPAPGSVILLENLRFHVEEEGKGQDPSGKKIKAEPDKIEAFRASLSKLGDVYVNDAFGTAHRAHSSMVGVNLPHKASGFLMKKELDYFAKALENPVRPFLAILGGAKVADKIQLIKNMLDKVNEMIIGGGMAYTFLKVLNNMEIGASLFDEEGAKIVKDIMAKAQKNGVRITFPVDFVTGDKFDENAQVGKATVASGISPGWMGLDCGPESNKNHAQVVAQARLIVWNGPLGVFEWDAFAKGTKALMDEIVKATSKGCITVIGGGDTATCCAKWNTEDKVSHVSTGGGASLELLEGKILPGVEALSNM
UniProt Q8NDX5, sequence (Q8NDX5 whole entry, looked up): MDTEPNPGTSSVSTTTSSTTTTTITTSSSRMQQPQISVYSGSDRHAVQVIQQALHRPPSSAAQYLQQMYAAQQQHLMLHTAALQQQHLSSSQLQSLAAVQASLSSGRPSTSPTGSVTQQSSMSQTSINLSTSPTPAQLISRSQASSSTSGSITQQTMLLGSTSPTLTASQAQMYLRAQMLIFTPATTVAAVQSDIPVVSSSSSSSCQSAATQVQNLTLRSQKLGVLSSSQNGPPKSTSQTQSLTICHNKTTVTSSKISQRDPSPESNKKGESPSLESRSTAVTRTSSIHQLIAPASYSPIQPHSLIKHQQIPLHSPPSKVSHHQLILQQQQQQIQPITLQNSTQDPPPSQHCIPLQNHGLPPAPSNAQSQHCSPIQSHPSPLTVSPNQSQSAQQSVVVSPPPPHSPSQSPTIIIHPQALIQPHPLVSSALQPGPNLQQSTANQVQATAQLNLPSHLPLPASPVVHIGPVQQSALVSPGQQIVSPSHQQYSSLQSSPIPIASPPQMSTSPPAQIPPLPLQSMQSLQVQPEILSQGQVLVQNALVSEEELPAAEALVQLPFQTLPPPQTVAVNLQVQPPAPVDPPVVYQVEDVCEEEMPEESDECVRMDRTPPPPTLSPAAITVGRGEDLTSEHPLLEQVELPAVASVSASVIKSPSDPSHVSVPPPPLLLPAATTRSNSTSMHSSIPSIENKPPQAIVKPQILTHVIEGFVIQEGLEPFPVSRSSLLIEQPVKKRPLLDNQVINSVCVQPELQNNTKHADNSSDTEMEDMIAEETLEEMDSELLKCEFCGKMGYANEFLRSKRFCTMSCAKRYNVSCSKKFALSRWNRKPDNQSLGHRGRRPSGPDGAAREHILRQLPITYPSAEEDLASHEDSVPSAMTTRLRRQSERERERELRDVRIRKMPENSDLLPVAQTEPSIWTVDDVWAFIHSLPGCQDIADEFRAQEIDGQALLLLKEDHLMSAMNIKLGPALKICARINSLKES
UniProt Q96RV3, sequence (Q96RV3 whole entry, looked up): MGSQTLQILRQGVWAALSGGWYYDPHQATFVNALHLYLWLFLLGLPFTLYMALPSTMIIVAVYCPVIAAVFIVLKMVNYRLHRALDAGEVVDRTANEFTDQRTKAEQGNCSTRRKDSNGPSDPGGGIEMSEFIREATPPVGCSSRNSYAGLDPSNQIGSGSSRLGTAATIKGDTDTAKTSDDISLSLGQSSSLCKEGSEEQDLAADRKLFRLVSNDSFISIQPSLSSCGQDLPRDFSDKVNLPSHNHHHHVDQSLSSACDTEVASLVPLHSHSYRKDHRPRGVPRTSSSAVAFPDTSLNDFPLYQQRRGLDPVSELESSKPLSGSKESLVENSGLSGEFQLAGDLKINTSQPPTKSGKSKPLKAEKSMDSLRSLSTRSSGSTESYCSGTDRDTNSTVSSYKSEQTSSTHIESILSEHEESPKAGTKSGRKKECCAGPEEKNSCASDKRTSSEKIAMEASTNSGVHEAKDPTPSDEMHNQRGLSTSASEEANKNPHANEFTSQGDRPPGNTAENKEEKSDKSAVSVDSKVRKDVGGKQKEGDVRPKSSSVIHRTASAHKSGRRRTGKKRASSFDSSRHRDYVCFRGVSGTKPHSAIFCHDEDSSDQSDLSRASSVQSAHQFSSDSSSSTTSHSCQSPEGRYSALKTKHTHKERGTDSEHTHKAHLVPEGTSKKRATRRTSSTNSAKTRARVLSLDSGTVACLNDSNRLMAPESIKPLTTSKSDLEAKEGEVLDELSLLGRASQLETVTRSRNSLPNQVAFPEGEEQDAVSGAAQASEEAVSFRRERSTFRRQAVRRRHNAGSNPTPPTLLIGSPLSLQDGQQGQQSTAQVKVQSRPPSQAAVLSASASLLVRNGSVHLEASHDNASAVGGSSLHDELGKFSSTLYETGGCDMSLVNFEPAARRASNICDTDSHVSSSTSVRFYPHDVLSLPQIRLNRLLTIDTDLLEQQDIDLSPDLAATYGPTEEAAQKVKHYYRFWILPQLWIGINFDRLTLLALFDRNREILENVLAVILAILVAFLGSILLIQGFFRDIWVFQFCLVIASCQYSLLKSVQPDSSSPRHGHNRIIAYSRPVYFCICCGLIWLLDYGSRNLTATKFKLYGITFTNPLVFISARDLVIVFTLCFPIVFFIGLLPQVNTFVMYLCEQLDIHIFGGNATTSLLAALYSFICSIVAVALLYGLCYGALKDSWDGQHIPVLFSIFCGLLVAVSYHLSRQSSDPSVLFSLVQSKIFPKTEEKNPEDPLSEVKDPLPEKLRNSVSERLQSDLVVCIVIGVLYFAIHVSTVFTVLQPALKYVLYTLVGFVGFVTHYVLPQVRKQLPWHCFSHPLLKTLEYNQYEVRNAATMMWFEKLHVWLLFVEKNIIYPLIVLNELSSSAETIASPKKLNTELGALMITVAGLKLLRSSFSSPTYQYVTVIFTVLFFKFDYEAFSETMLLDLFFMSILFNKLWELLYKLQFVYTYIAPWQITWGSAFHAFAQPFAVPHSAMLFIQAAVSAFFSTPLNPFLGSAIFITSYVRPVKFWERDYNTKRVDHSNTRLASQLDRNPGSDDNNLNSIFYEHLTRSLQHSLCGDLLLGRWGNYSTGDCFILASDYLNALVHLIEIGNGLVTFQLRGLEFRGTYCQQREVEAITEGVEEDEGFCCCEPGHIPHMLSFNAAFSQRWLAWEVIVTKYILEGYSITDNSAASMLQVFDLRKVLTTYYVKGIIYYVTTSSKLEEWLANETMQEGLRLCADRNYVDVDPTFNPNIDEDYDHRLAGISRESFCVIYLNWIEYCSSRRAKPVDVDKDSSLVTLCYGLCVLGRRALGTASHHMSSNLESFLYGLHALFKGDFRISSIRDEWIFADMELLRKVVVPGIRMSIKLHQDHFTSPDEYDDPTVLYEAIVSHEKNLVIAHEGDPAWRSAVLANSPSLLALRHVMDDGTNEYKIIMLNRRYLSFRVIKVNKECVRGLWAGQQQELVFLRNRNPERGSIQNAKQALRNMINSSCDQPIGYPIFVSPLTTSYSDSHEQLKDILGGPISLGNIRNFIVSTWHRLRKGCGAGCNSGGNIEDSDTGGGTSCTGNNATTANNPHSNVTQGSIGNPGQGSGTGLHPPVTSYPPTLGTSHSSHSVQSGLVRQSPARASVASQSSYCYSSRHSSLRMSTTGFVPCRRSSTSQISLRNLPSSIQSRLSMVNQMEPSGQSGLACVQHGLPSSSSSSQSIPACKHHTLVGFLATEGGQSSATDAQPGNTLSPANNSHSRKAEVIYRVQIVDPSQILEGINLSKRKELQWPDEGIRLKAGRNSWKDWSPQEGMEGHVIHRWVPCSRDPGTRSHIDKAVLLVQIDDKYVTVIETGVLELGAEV
UniProt P51817, sequence (P51817 whole entry, looked up): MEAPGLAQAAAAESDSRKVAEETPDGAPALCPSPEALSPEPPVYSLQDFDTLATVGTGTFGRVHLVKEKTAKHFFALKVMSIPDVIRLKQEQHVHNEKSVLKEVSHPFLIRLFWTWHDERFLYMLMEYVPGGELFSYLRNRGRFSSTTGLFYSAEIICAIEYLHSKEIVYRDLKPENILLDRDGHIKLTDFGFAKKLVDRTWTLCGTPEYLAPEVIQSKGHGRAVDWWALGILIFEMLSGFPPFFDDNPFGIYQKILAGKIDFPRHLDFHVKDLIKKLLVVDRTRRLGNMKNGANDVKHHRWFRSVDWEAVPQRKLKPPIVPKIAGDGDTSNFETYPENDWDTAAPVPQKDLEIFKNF
UniProt Q8TCG2, sequence (Q8TCG2 whole entry, looked up): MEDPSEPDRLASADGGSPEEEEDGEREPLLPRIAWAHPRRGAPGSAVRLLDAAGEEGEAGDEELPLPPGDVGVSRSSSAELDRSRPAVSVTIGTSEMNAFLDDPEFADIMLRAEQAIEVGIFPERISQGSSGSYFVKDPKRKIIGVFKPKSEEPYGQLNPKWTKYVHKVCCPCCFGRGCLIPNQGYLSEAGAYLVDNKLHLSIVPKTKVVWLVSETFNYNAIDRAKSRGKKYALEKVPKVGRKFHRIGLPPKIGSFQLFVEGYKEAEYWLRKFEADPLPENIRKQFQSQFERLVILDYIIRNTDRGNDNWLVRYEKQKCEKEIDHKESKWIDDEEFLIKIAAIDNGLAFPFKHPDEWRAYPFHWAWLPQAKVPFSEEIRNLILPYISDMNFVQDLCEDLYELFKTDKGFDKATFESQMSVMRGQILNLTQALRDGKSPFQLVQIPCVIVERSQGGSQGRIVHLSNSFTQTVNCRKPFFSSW
UniProt Q9NUJ7, sequence (Q9NUJ7 whole entry, looked up): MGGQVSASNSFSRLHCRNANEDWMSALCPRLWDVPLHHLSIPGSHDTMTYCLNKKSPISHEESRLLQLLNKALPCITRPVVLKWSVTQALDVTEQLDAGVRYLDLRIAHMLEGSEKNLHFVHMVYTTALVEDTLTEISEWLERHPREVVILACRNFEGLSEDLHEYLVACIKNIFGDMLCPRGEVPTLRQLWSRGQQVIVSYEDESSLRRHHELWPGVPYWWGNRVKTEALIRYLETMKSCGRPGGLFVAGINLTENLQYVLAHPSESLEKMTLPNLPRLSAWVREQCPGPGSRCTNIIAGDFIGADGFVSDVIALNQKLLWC
UniProt O75365, sequence (O75365 whole entry, looked up): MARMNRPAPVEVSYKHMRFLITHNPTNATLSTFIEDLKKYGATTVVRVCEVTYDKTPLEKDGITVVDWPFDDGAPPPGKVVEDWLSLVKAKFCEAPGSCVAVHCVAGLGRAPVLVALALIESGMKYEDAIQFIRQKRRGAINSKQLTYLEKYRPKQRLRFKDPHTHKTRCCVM

log2 fold change, inactive:
PTP4A3 (UniProt O75365) -0.041
PSMA3 (UniProt G3V4X5) 0.051
PPP1R12C (UniProt Q9BZL4) 0.064
PI4K2B (UniProt Q8TCG2) 0.016
PPP1R12B isoform 6 (UniProt O60237) -0.081
PCF11 (UniProt O94913) 0.111
PRKD3 (UniProt O94806) 0.034
PRKD2 (UniProt M0R346) -0.032
PTK2B (UniProt Q14289) 0.058
PCID2 (UniProt Q5JVF3) 0.028
PSMC3 (UniProt E9PLG2) 0.151
PCNX1 (UniProt Q96RV3) -0.006
PRKX (UniProt P51817) 0
PAN2 (UniProt Q504Q3) 0.044
PPP2R5C isoform 2 (UniProt Q13362) -0.011
PKM isoform 2 (UniProt P14618) -0.18
PGK2 (UniProt P07205) -0.018
PNPLA4 (UniProt P41247) 0.133
PLCXD1 (UniProt Q9NUJ7) 0.025
PCBP2 (UniProt F8VZX2) -0.019
PHC3 isoform 7 (UniProt Q8NDX5) 0.174
PPP2R5B (UniProt Q15173) 0.072
PUF60 isoform 2 (UniProt Q9UHX1) 0.086
